Entries with a potency or affinity are not part of this list. Unmarked numbers belong to inactive results.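 How the source made its calls: active means fluorescent signal decreased by at least 40%; inconclusive means no clear call, values can overlap the other calls; inactive means the rest, including activity opposite to the expected direction.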
Assay: fibronectin fibrillogenesis inhibitors in fibroblasts, dose response, AH1F cells, Alexa488-fibronectin fluorescence, cherry-pick, set 2 (AID 1117283);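 further: AH1F fibroblasts given Alexa488-labelled fibronectin at 24 nM final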
Conditions: Alexa488-fibronectin deposition fluorescence, overnight; series mostly up to 35 µM; activity change, negative = inhibition: at the top concentration

| SMILES | activity change, negative = inhibition |
| --- | --- |
| O=C(Nc1nc(-c2ccncc2)cs1)C1COc2ccccc2O1 (configuration not stated) | 3.61% |
| CO[C@@H]1CN(C)C(=O)c2cc(NC(=O)Nc3ccc(Cl)c(Cl)c3)ccc2OC[C@@H](C)NC[C@@H]1C | 0.023% |
| CO[C@@H]1CN(C)C(=O)c2cc(NC(=O)Nc3ccc(Cl)c(Cl)c3)ccc2OC[C@H](C)NC[C@H]1C | 8.41% |
| COc1ccc(S(=O)(=O)N2CCCCC2c2cc(C(=O)Nc3ccc4c(c3)OCO4)no2)cc1 (configuration not stated) | 1.69% |
| CN(C)C(=O)c1ccc(-c2ccc3c(c2)[C@H]2[C@H](CCN2C(=O)c2ccc(F)cc2)[C@H](CO)N3C)cc1 | -3.09% |
| Cc1cccc(NC(=O)Nc2ccc(S(=O)(=O)Nc3onc(C)c3C)cc2)c1 | -5.54% |
| O=S(=O)(c1cccc(F)c1)N1CC[C@H]2[C@H](CO)Nc3ccc(-c4cccc(F)c4)cc3[C@H]21 | -8.58% |
| CO[C@@H]1CN(C)C(=O)c2ccc(NC(=O)Nc3ccc(Cl)c(Cl)c3)cc2OC[C@@H](C)NC[C@@H]1C | 14.5% |
| CO[C@H]1CN(C)C(=O)c2cc(NC(=O)Nc3cc(Cl)cc(Cl)c3)ccc2OC[C@H](C)NC[C@H]1C | -12.7% |
| COC(=O)c1cn(CC(=O)NCc2ccco2)c2ccccc12 | -4.91% |
| C[C@@H]1CN([C@H](C)CO)C(=O)c2cccc(NC(=O)Nc3ccc(C(F)(F)F)cc3)c2O[C@@H]1CN(C)C(=O)Nc1cccc2ccccc12 | -3.32% |
| Cc1ccc(Nc2nnc(SCc3ccccc3)s2)cc1 | 1.45% |
| CCC(C)(C)NC(=O)C(OC(=O)c1ccco1)c1ccccc1OC (configuration not stated) | 3.17% |
| C[C@@H](O)C#Cc1ccc2c(c1)O[C@@H](CN(C)C)[C@@H](C)CN([C@@H](C)CO)S2(=O)=O | -0.196% |
| C[C@@H]1CN([C@H](C)CO)C(=O)c2cccc(NC(=O)Nc3ccc(C(F)(F)F)cc3)c2O[C@H]1CN(C)C(=O)Nc1cccc2ccccc12 | 6.53% |
| O=S(=O)(c1cccc(F)c1)N1CC[C@@H]2[C@@H](CO)Nc3ccc(-c4cccc(F)c4)cc3[C@@H]21 | 4.96% [at 30 µM] |
| C[C@H]1CN([C@@H](C)CO)C(=O)c2cc(-c3ccccc3)cnc2O[C@H]1CN(C)Cc1ccccc1 | 11.9% |
| COCC(C)n1c(SCc2nc(N)nc(Nc3ccccc3C)n2)nc2ccccc2c1=O (configuration not stated) | -3.15% |
| C[C@H]1CN([C@@H](C)CO)C(=O)c2cc(NC(=O)C3CCCCC3)ccc2O[C@@H]1CN(C)Cc1ccc(-c2ccccc2)cc1 | -0.105% |

| SMILES | activity change, negative = inhibition |
| --- | --- |
| O=C(Nc1ccccc1F)N1C[C@@H]2[C@H](c3ccccc31)[C@H](CO)N2C(=O)C1CCOCC1 | 4.14% |
| COc1cccc(-c2ccc3c(c2)[C@H]2[C@H](CCN2S(=O)(=O)c2cccc(OC)c2)[C@@H](CO)N3)c1 | -7.16% |
| CN(C)c1ccc(-c2ccnc3c2CC(C)(C(=O)NCC2CC2)O3)cc1 (configuration not stated) | 10.7% |
| O=C(c1cccnc1)N1C[C@H]2[C@@H](c3ccccc31)[C@@H](CO)N2CC1CCCC1 | 4.21% |
| Cc1ccc([N+](=O)[O-])cc1NC(=O)CN(C(=O)c1ccccc1Cl)C1CCCCC1 | -2.21% |
| C[C@H]1CN([C@@H](C)CO)C(=O)c2cc(-c3ccccc3)cnc2O[C@@H]1CN(C)C(=O)c1cccc(F)c1 | -6.59% |
| COCC(=O)Nc1ccc2c(c1)C(=O)N(C)[C@@H]1CC[C@H](CC(=O)NCc3ccccc3Cl)O[C@H]1CO2 | -3.95% |
| C[C@H](CO)N1C[C@H](C)[C@H](CN(C)Cc2ccc(-c3ccccc3)cc2)Oc2ccc(NC(=O)C3CCCCC3)cc2C1=O | -3.46% [at 30 µM] |
| O=c1c2cc(N3CCOCC3)ccc2[nH]c(=S)n1Cc1ccc(Cl)cc1 | -10.1% |
| N#C[C@@H]1[C@H](c2ccccc2C2=CCCCC2)[C@H](CO)N1S(=O)(=O)c1ccccc1 | -8.31% |
| N#C[C@@H]1[C@@H](c2ccccc2C2=CCCCC2)[C@H](CO)N1S(=O)(=O)c1ccccc1 | 2.88% |
| CO[C@@H]1CN(C)C(=O)c2cc(NC(=O)Nc3ccc(Cl)c(Cl)c3)ccc2OC[C@H](C)NC[C@@H]1C | -5.63% |
| O=C(Nc1ccccc1F)N1C[C@@H]2[C@H](c3ccccc31)[C@H](CO)N2C(=O)C1CC1 | 2.39% |
| Cc1cccc(NC(=O)c2ccc(S(=O)(=O)N3CCCCC3)cc2)n1 | -4.63% |
| CCc1nc2c(OCCc3cccc(OC)c3)cccn2c1N(C)C(=O)c1ccc(C)cc1 | 0.686% |
| N#C[C@H]1[C@@H](c2ccccc2C2=CCCCC2)[C@@H](CO)N1S(=O)(=O)c1ccccc1 | 2.55% |
| CC(C)(C)[S@](=O)N1Cc2cc(C(=O)NCc3ccccc3F)nc(-c3cccc(-c4cncnc4)c3)c2[C@@H]1CCO | 7.09% |
| CO[C@@H]1CN(C)C(=O)c2cc(NC(=O)Nc3cc(Cl)cc(Cl)c3)ccc2OC[C@@H](C)NC[C@@H]1C | 7.38% |

From PubChem BioAssay AID1117283 (Broad Institute, 2014)
